We go through ten molecules from ChEMBL document CHEMBL3988442, “University of Dundee, Small-Polar-MMV Screening Library” (2021).

Molecules are shown by their SMILES. Several values for one entry are separate records, joined by “and”; a condition that tells them apart may be missing. Equal entries are not always repeated. For some of these results: Entries with a potency or affinity are not part of this list.

Common to all, as to set-up: scale not given: direction of the effect not stated beside the values
Experiment [1] addresses Protein translocase subunit SecA (Escherichia coli (strain K12)) (UniProt P10408). Kind of experiment: Assay to Identify E. coli SecA ATPase Inhibitors. The format is functional. The note with it: 30 µM.
Experiment [2] has as its target T1, Ubiquitin-activating enzyme e1, putative (Leishmania donovani (strain BPK282A1)) (UniProt E9BSI1).
T1 sequence (whole entry): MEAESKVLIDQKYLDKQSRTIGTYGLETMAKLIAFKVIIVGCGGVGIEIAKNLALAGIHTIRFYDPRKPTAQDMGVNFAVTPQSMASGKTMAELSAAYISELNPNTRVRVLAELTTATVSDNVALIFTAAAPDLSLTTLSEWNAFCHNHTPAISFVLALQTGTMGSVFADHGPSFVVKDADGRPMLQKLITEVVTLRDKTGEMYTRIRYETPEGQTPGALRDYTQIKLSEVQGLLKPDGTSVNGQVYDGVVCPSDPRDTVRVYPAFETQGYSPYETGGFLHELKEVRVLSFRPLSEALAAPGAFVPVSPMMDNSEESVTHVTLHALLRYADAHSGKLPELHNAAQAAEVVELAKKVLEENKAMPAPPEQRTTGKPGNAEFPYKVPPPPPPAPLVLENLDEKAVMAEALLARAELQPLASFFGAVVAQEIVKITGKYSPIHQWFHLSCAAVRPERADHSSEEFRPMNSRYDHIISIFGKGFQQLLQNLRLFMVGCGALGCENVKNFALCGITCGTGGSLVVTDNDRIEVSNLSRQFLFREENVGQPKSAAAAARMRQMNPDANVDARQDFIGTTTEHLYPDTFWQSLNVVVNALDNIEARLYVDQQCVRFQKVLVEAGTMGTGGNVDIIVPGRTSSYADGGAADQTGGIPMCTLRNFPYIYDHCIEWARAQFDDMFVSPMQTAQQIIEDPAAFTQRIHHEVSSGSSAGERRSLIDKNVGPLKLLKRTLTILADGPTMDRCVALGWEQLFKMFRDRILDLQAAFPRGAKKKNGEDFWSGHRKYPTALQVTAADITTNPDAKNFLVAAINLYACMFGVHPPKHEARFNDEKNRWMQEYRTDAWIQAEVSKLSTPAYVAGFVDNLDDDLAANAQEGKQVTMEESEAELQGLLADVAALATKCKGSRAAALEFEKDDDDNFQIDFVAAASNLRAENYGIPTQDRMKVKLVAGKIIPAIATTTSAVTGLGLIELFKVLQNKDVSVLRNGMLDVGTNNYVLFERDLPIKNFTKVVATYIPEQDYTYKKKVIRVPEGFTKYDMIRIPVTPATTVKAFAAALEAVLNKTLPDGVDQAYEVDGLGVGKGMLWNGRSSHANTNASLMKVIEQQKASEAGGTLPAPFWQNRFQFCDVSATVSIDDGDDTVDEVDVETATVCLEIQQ
Kind of experiment: Leishmania donovani Ubiquitin Activating Enzyme (LdE1). It is filed as functional. The note with it: 30 µM.

Experiment [3] addresses AMP-activated protein kinase, AMPK (Homo sapiens) (UniProt P54646+O43741+P54619+Q9UGJ0+Q9Y478+Q13131+Q9UGI9). Kind of experiment: AMP-dependent Kinase enzyme assay. An in vitro enzyme assay that detects ADP turnover that is directly proportional to AMPK activity. This uses naive AMPK that is activated during the assay with MK-8722. The format is functional. The following applies: 30 µM.

For experiment [4], the target named is Sialic acid-binding Ig-like lectin 9 (Homo sapiens) (UniProt Q9Y336). As to the kind of experiment: Hs-Siglec9 ALPHAscreen SOP 20170721. The note with it: 10 µM. In general terms: Alpha assays give light when donor and acceptor beads are brought close together.
Sequence of Sialic acid-binding Ig-like lectin 9 (Homo sapiens) (Q9Y336 whole entry): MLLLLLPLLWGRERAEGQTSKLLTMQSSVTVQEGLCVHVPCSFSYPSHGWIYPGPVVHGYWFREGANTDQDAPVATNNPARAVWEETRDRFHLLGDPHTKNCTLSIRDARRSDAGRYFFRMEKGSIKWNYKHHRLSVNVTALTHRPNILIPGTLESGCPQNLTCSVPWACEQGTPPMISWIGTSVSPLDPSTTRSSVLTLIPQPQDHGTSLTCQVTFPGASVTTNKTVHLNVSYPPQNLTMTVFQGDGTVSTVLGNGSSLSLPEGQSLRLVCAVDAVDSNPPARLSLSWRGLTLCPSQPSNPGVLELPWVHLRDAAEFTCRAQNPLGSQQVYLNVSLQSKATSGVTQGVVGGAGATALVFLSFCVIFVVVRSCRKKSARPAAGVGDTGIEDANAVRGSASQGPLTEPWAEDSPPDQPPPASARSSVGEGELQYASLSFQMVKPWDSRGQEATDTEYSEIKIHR
For another experiment, the system named is Trypanosoma cruzi. Kind of experiment: Trypanosoma cruzi phosphomannomutase and mannose-1-phosphate guanylyltransferase assay. The following applies: 10 µM. It is filed as functional.
Experiment [5] deals with T2, Arginase-2, mitochondrial (Homo sapiens) (UniProt P78540).
T2 sequence (whole entry): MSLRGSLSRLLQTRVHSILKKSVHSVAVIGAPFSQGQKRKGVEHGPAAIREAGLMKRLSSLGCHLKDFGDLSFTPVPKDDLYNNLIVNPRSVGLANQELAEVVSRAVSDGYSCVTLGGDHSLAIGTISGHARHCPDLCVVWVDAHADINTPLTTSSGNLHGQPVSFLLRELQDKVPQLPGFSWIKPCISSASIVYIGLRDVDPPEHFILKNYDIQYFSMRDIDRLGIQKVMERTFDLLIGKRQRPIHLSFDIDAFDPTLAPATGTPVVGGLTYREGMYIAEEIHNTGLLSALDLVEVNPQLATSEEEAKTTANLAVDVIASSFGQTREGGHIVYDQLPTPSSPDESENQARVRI
Kind of experiment: in vitro enzyme assay to detect the production of urea directly proportional to the activity of Arginase II. Also: in the data most compounds retested in dose-response had high values. It is filed as functional. The note with it: 33.3 µM.

Experiment [6] has as its target T3, Proteasome subunit beta (Trypanosoma cruzi) (UniProt O96673).
T3 sequence (whole entry): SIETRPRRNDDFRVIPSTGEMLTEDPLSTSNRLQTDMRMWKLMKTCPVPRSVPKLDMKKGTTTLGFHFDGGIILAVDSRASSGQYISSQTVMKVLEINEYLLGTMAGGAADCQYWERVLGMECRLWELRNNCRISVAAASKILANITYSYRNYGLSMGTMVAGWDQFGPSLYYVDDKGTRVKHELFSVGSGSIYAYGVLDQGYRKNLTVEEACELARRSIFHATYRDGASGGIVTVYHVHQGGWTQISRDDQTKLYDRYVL
Kind of experiment: Trypanosoma cruzi proteasome chymotrypsin-like activity (TcProtChymo) assay. Also: in the data most compounds retested in dose-response had high values. It is filed as functional. The note with it: 9.37 µM.

In a further experiment the test system is N/A. As to the kind of experiment: Trypanosoma cruzi proteasome luciferase counter-screen. The format is functional. The following applies: 9.37 µM. For orientation: A counterscreen serves to expose hits that act by an unwanted route or on another target.
A further experiment is filed under the species Homo sapiens. As to the kind of experiment: To identify inhibition of the IFN signalling (Jak-Stat) pathway via expression of an eGFP reporter gene under the control of an IFN-stimulated response element (ISRE) containing MxA promoter. It is filed as functional. The following applies: 30 µM. Background: A reporter such as luciferase makes a cellular process visible.

Experiment [7] concerns the target T4, Tyrosyl-tRNA synthetase, putative (Trypanosoma cruzi (strain CL Brener)) (UniProt Q4DSP6).
T4 sequence (whole entry): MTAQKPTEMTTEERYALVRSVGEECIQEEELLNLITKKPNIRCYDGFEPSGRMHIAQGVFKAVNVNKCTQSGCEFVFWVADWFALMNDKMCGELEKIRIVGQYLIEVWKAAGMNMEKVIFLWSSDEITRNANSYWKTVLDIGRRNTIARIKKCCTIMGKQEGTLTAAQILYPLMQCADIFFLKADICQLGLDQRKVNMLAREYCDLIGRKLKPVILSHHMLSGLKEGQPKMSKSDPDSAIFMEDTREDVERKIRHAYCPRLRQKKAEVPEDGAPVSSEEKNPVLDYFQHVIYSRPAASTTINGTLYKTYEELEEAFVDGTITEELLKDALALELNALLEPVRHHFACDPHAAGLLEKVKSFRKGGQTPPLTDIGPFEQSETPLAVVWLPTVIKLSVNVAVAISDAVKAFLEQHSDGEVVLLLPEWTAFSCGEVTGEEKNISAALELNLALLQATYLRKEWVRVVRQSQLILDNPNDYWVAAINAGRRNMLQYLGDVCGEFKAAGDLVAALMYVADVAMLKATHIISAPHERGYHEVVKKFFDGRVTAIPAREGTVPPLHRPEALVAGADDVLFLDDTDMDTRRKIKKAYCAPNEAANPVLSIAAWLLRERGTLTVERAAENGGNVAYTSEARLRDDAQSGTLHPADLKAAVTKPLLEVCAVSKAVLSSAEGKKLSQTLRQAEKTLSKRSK
Kind of experiment: Trypanosoma cruzi tyrosyl tRNA synthetase (TcYRS) _High Tyrosine SOP. Also: in the data most compounds retested in dose-response had high values. It is filed as functional. The note with it: 30 µM.

Experiment [8] deals with T4, Tyrosyl-tRNA synthetase, putative (Trypanosoma cruzi (strain CL Brener)). Kind of experiment: Trypanosoma cruzi tyrosyl tRNA synthetase (TcYRS) SOP. It is filed as functional. The following applies: 30 µM.
For experiment [9], the target named is Chromo domain-containing protein 1 (Saccharomyces cerevisiae (strain ATCC 204508 / S288c) (Baker's yeast)) (UniProt P32657). As to the kind of experiment: ScCHD-1 Enzyme Inhibition Assay. Also: in the data most compounds retested in dose-response had high values. It is filed as functional. The note with it: 30 µM.
Sequence of Chromo domain-containing protein 1 (Saccharomyces cerevisiae (strain ATCC 204508 / S288c) (Baker's yeast)) (P32657 whole entry, the tested form may be a part): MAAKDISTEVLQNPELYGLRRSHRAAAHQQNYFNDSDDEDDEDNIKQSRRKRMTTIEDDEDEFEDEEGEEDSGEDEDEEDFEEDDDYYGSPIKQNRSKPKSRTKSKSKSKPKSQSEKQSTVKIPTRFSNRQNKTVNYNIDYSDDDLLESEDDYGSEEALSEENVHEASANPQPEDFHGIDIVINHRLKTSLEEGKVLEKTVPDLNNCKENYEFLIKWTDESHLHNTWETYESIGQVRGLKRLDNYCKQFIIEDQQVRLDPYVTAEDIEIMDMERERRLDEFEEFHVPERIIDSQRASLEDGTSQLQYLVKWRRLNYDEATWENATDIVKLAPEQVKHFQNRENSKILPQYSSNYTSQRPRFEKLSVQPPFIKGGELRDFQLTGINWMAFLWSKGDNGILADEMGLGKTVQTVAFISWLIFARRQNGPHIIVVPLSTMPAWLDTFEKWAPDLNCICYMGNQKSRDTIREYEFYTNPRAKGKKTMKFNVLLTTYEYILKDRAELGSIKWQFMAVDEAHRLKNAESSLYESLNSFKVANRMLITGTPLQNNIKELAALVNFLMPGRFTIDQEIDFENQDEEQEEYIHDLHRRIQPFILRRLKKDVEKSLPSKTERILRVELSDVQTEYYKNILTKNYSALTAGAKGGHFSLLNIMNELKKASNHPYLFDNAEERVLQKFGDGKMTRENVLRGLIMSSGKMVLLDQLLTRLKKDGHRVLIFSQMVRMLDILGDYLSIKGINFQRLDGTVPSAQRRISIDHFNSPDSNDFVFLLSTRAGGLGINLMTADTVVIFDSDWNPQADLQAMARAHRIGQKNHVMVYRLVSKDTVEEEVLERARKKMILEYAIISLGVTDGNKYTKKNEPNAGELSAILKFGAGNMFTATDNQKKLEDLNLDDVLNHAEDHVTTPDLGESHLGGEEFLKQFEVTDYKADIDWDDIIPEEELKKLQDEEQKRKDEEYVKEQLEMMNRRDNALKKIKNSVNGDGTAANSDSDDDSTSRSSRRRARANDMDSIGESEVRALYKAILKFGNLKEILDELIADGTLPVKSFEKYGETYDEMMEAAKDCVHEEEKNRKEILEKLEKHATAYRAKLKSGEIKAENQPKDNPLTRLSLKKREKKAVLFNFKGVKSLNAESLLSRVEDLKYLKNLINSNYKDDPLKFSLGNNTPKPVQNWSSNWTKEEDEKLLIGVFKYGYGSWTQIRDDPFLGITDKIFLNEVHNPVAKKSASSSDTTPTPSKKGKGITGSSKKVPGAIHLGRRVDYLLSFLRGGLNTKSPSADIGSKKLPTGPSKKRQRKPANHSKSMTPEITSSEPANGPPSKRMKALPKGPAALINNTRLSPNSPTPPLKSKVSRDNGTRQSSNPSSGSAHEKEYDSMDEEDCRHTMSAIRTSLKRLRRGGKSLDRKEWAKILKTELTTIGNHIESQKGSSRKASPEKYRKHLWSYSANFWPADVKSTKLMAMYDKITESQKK

Sequence of Protein translocase subunit SecA (Escherichia coli (strain K12)) (P10408 whole entry): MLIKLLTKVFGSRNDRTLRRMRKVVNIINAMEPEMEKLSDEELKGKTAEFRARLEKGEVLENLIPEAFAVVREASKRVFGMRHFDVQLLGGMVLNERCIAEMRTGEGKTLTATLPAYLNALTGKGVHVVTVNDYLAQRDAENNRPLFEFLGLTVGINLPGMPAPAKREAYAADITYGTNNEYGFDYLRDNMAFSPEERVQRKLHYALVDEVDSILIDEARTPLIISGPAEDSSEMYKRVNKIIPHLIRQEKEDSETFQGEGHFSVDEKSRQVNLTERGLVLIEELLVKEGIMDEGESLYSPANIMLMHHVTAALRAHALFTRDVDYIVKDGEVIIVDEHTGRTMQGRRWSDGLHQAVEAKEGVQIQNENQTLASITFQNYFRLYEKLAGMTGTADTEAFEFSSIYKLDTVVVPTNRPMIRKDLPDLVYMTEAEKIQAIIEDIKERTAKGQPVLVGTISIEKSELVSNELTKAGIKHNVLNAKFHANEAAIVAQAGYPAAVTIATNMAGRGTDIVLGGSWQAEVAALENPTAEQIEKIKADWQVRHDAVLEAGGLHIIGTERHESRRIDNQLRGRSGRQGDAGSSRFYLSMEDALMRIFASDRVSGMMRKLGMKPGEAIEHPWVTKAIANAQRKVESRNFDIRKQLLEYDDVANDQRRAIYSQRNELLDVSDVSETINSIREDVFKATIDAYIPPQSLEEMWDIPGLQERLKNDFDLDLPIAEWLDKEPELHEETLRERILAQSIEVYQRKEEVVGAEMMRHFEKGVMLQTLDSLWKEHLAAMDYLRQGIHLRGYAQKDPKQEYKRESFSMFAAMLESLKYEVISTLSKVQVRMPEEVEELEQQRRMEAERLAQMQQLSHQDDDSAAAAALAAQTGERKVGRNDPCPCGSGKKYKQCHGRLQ

Consider `Cn1cc(-c2cnc(N3CCCC3)nc2)cc1C(=O)O`, for which the Percent Effect was -4.18% in [1]; 8.11% in [2]; 4.07% in experiment [3]; 6.18% in experiment [4]; 6.05% in the experiment with Trypanosoma cruzi; 22.9% in experiment [5]. Besides, the Percent Effect is 95.3% and 96.7% and 97.6% in [6]; 80% and 80.9% in the experiment with N/A; -5.85% in the experiment filed under Homo sapiens; 5.94% in experiment [7]; 13.4% in [8]; -8.33% in [9].

Regarding `CC(C)c1n[nH]c(C(=O)Nc2cc[nH]n2)c1Br`, the Percent Effect in experiment [1] was -6.13%; in [2], 5.06%; in experiment [3] it was 24.9%; in [4], 3.44%; with Trypanosoma cruzi, -4.25%; in [5], -3.8%. For the same molecule, the Percent Effect in experiment [6] is 74% and 65.8% and 74.1%; with N/A, 41.2% and 40.1%; in the experiment filed under Homo sapiens, 24.7%; in experiment [7], -0.493%; in experiment [8] it was 1.27%; in experiment [9] it was -0.338%.

Turning to `O=C(CC1CN(Cc2ccccc2)CCO1)Nc1ccccc1F` (stereo not drawn), the Percent Effect in experiment [1] is -4.53%; in experiment [2], 21.6%; in experiment [3], -4.08%; in experiment [4] it was 3.88%; with Trypanosoma cruzi it was 2.15%; in experiment [5], 4.17%. Moreover, the Percent Effect in experiment [6] is 64.1% and 65% and 65.1%; in the experiment on N/A, 32.6% and 32.9%; in the experiment listed under Homo sapiens, 4.52%; in experiment [7] it was 8.91%; in experiment [8], 15.8%; in experiment [9] it was -1.97%.

On to `COc1cccc(-c2nc(C)c(C(=O)N[C@@H](C)C(=O)O)s2)c1`, for which the Percent Effect in [1] is -0.174%; in experiment [2] it was 12%; in experiment [3] it was -0.167%; in experiment [4] it was -2.7%; in the experiment on Trypanosoma cruzi, -2.36%; in [5] it was -12.5%. Besides, the Percent Effect in experiment [6] was 77.2% and 81.5% and 84.7%; in the experiment with N/A, 56.5% and 53.9%; in the experiment listed under Homo sapiens it was 5.55%; in experiment [7] it was 9.52%; in [8] it was 12.8%; in [9], -7.59%.

As for `Cc1ccc(NCc2cncc3c2CCN(C(=O)C2CC=CC2)C3)nn1`, the Percent Effect in experiment [1] is -0.965%; in experiment [2], 5.33%; in experiment [3] it was -0.665%; in experiment [4] it was 8.87%; in the experiment on Trypanosoma cruzi, 1.74%; in experiment [5], -24.9%. Also, the Percent Effect in experiment [6] is 30.2% and 30.4% and 33.3%; with N/A it was 16.9% and 15.1%; in the experiment filed under Homo sapiens, -6.99%; in experiment [7], 13.5%; in [8], 32.5%; in [9], -6.63%.

Turning to `O=C(Nc1ccccn1)C1CC(=O)N(Cc2ccccn2)C1` (stereo not drawn), the Percent Effect in [1] was -2.05%; in [2], 15.8%; in experiment [3], 1.82%; in [4] it was 8.62%; with Trypanosoma cruzi, -4.97%; in experiment [5] it was 2.37%. Further, the Percent Effect was 26.3% and 37.5% and 33.2% in [6]; 28% and 30% in the experiment on N/A; -8.07% in the experiment filed under Homo sapiens; 3.19% in [7]; 7.79% in experiment [8]; -4% in experiment [9].

`Cc1cc(C(=O)N2CCC3(CCCN(CC4CC4)C3=O)C2)c(C)n1C` (stereo not drawn): the Percent Effect in experiment [1] is -5.53%; in experiment [2], 5.48%; in experiment [3] it was -5.43%; in experiment [4], 6.36%; in the experiment on Trypanosoma cruzi, 0.794%; in experiment [5] it was -4.39%. In addition, the Percent Effect in [6] was 49.3% and 56.6% and 47.8%; with N/A, 11% and 8.3%; in the experiment listed under Homo sapiens, 10.3%; in experiment [7], 20.8%; in experiment [8], 28.4%; in experiment [9], -1.72%.

In the case of `N#CC1(C(=O)Nc2ccc(OC(F)F)cc2)CCCC1`, the Percent Effect in experiment [1] is -4.03%; in [2], 1.39%; in experiment [3], 5.97%; in experiment [4], -0.254%; with Trypanosoma cruzi, 0.68%; in [5], 2.21%. Moreover, the Percent Effect in [6] is 3.68%; in the experiment filed under Homo sapiens, -8.03%; in [7] it was 2.1%; in [8], 5.13%; in experiment [9], -0.635%.

For the molecule `O=C(c1ccc(C2CCCO2)s1)N1Cc2ccccc2C1` (stereo not drawn), the Percent Effect in [1] is -2.89%; in [2], -2.7%; in experiment [3], -1.29%; in experiment [4], 1.79%; in the experiment on Trypanosoma cruzi, -4.25%; in experiment [5], -2.86%. The Percent Effect was 55.5% and 35.5% and 40.2% in experiment [6]; 23.5% and 18.5% in the experiment on N/A; -5.94% in the experiment listed under Homo sapiens; -2.65% in experiment [7]; 0% in experiment [8]; 2.95% in experiment [9].

Take `Cc1cnn(C2CCCN(C(=O)c3cccc(Cn4ccnc4)c3)C2)c1` (stereo not drawn): the Percent Effect in [1] was -1.7%; in experiment [2] it was 13.9%; in [3] it was -5.85%; in experiment [4] it was -7.26%; in the experiment with Trypanosoma cruzi, 2.36%; in experiment [5] it was -4.09%. Besides, the Percent Effect was 17.3% in [6]; 25.8% in the experiment filed under Homo sapiens; 1.04% in [7]; 10.1% in experiment [8]; -30.4% in experiment [9].
